Reference: PubChem BioAssay AID504329 (Southern Research Specialized Biocontainment Screening …, 2011)
The whole screen tested about 340,000 compounds, of which about 1,000 (0.29%) were called active. Cut-off read from the data, not from the text of the source: inconclusive = inhibition above about 27% without an active follow-up result; inactive = below that. The list is a sample of the results. Potency and affinity values are given separately.

Assay: NS1A inhibition, H1N1 influenza, cell based functional assay (AID 504329)
Conditions: percent inhibition, at 12.5 µM, stronger effect = higher value

SMILES | inhibition
Cc1ccc(-n2nc3c(=O)n(CCCC(=O)NCc4cccc(F)c4)nc(C)c3c2C)cc1 | 4.12% (inactive)
Cc1c2cnn(CC(=O)NCCN3CCOCC3)c(=O)c2c(C)n1Cc1ccccc1 | 7.12% (inactive)
Cc1ccc(Nc2nc(N)nc(CSc3nnnn3-c3ccccc3)n2)cc1 | -1.1% (inactive)
COc1cccc(CN(C)C(=O)c2ccc(NS(=O)(=O)c3ccc4[nH]c(=O)[nH]c4c3)cc2)c1OC | -3.23% (inactive)
CC(C(=O)Nc1cccc(S(=O)(=O)N2CCOCC2)c1)N1CCN(C/C=C/c2ccccc2)CC1 (centres undefined) | -4.15% (inactive)
CCOC(=O)Cc1csc(NS(=O)(=O)c2ccc(NC(C)=O)cc2)n1 | -2.56% (inactive)
Cc1ccc(S(=O)(=O)/N=C2\C=C(Nc3cccc(C(=O)O)c3)C(=O)c3ccccc32)c(C)c1 | 25.4% (inactive)
O=C(O)c1ccc(NC2=C/C(=N/S(=O)(=O)c3ccccc3)c3ccccc3C2=O)cc1 | 15.2% (inactive)
Cc1cc(C)c(S(=O)(=O)/N=C2\C=C(NS(=O)(=O)c3ccccc3)C(=O)c3ccccc32)c(C)c1 | 0.45% (inactive)
CCc1ccc(S(=O)(=O)/N=C2\C=C(Nc3cccc(C(=O)O)c3)C(=O)c3ccccc32)cc1 | 24.6% (inactive)
O=C(COC(=O)c1c(F)cccc1F)Nc1ccc(N2CCCCC2)cc1 | -4.21% (inactive)
CCOc1ccc(-n2c(SCc3cc(=O)oc4cc(C)c(C(C)C)cc34)nnc2-c2cccnc2)cc1 | 2.59% (inactive)
COc1ccc(C2CC3(CC(C)(C)NC(SC)=N3)Oc3cc(O)cc(C)c32)cc1 (centres undefined) | 2.74% (inactive)
CCCN1CCC(NC(=O)C2CCCCC2C(=O)O)CC1 (centres undefined) | -9.23% (inactive)
CC(c1ccon1)N(C)C(=O)c1ccc(OC2CCN(C(=O)C3CC3)CC2)cc1 (centres undefined) | 1.15% (inactive)
CC(=O)c1ccc(N=c2scc(C)n2C(C)C)cc1 | 2.71% (inactive)
CCN(CC)c1ccc(C=NN2CCCCCC2)cc1 | 1.15% (inactive)
Clc1ccc(/C=N/N2CCCCC2)cc1 | 10.3% (inactive)
COc1ccc(CNCC2COc3ccccc3O2)cc1 (centres undefined) | -2.36% (inactive)
O=C(CC1C[C@H](C(=O)N2CCCCC2)[C@@]2(CCc3ccccc3)c3[nH]c4ccccc4c3CCN2C1=O)NCCCn1ccnc1 (some centres undefined) | -10.1% (inactive)

SMILES | inhibition
CCN1C(=O)/C(=C2\C=Cc3ccccc3N2CC)OC1=S | 20.4% (inactive)
COCCN1C(=O)/C(=C2/C(=O)N(CC(=O)Nc3ccccc3Cl)c3ccccc32)SC1=S | 1.06% (inactive)
CCN1C(=C2C(=O)c3ccccc3C2=O)C=Cc2ccccc21 | -0.12% (inactive)
CCN1/C(=C2\OC(=S)N(C)C2=O)C=Cc2ccccc21 | 4.12% (inactive)
CCCN1/C(=C2/SC(=S)N(CC)C2=O)C=Cc2ccccc21 | -4.1% (inactive)
CCN1/C(=C2/SC(=S)N(C)C2=O)C=Cc2cc(C)ccc21 | 9.87% (inactive)
CN1C(=O)/C(=C2/C=Cc3ccccc3N2CCCS(=O)(=O)O)SC1=S | 8.55% (inactive)
CCN1C(=O)/C(=C2\SC(=S)N(NC(=O)c3ccccc3O)C2=O)c2ccccc21 | -6.27% (inactive)
CC(SCc1ccccc1)C(=O)Nc1ccccc1F (centres undefined) | 4.17% (inactive)
N#Cc1c(Sc2ncc(C(F)(F)F)cc2Cl)nsc1C/C=N\OCc1ccccc1Br | -7.95% (inactive)
Cn1nc(C(C)(C)C)cc1C(=O)NNC(=O)c1ccc(C(F)(F)F)cc1 | -21.4% (inactive)
O=C(NNc1cccc(Cl)n1)c1ccccc1CC[N+](=O)[O-] | -1.98% (inactive)
CCn1nc(NS(=O)(=O)c2ccc([N+](=O)[O-])cc2)c2cc3ccccc3nc21 | 4.22% (inactive)
CCC(C)(C)C1CCC2(CC1)NC(=O)N(CC(=O)N(C)Cc1ccc3c(c1)OCCO3)C2=O (centres undefined) | -14.3% (inactive)
CCN1/C(=C2\C(=O)N(C)C(=S)N2C)C=Cc2ccccc21 | 6.98% (inactive)
CCN1C(=O)/C(=c2\o/c(=C3\C=Cc4ccccc4N3CC)c(=O)n2CC)SC1=S | 19.6% (inactive)
O=C(NCCO)Nc1ccc(Cl)cc1 | 0.44% (inactive)
Cc1ccc(S(=O)(=O)CCC(=O)Nc2nccs2)cc1 | 6.51% (inactive)
O=C(Cc1c[nH]c2ccccc12)NNCc1ccc(N(CCCl)CCCl)cc1 | 14.4% (inactive)
Oc1[nH]c2ccccc2c1N=Nc1ccc(F)cc1 | -3.37% (inactive)

SMILES | inhibition
O=C(O)c1ccc(N=Nc2c(O)[nH]c3ccccc23)cc1 | -7.55% (inactive)
O=C(Cc1ccc(Cl)c(Cl)c1)N1CCOCC1 | -9.69% (inactive)
O=C(N/N=C/c1ccccc1[N+](=O)[O-])c1cccs1 | -0.41% (inactive)
O=C(N/N=C/c1cccc([N+](=O)[O-])c1O)C(O)(c1ccccc1)c1ccccc1 | -8.83% (inactive)
Cc1cc(C(=O)N/N=C/c2cc(Cl)cc([N+](=O)[O-])c2O)n[nH]1 | -7.04% (inactive)
O=C(N/N=C\c1cc2c(cc1[N+](=O)[O-])OCO2)c1cccs1 | -1.36% (inactive)
Cc1cc([N+](=O)[O-])cc(/C=N\NC(=O)C2COc3ccccc3O2)c1O (centres undefined) | 19.3% (inactive)
Cc1ccc(C(=O)N/N=C\c2ccccc2[N+](=O)[O-])cn1 | 4.04% (inactive)
CCNC(=S)N(Cc1ccc2c(c1)OCO2)C1CC(=O)N(c2ccc(OC)cc2)C1=O (centres undefined) | -4.24% (inactive)
O=C(NCCN1CCOCC1)C(=O)NCc1ccco1 | -2.57% (inactive)
CC1CCC(NC(=O)CSc2nncs2)CC1 (centres undefined) | 1.05% (inactive)
Cc1cc2nc(-c3ccc(SCC(=O)Nc4ccc(S(=O)(=O)NC5CC5)cc4)nc3)[nH]c2cc1C | -2.72% (inactive)
C=CCOc1ccccc1/C=C/C(=O)O | 1.54% (inactive)
CC(=O)c1ccc(N(C)C)c2c(N(C)C)cccc12 | -6.19% (inactive)
CN(C)c1cccc2c(/C=N/O)ccc(N(C)C)c12 | 5.22% (inactive)
Cc1nn(-c2ccccc2)c2c1C(c1ccccc1)C(C#N)=C(N)O2 (centres undefined) | -4.13% (inactive)
Cc1ccc(-n2nc(C)c3c2OC(N)=C(C#N)C3c2ccco2)cc1 (centres undefined) | 15.8% (inactive)
Cc1ccc(-n2nc(C)c3c2OC(N)=C(C#N)C3c2ccncc2)cc1 (centres undefined) | -2% (inactive)
Cc1nn(-c2ccccc2)c2c1C(c1cccs1)C(C#N)=C(N)O2 (centres undefined) | 11.8% (inactive)
